Results taken from PubChem BioAssay (NCATS).
Inconclusive results are not listed. Activity calls are given as the source filed them. Unless noted, calls follow the shape of the dose curve; as a rule, active = well fitted curve in the direction sought with a large enough effect; inconclusive = small, poorly fitted or top-dose-only effect, or another doubt; inactive = no such curve, though single readings can be large; an effect the other way counts as inactive or inconclusive.

Legend:
[1] = biological target: Cytochrome P450 1A2 (Homo sapiens) (UniProt P05177); assay: p450-cyp1a2 (AID 410; calls by dose curve;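 also: -100% = full effect of reference inhibitor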)
Outline: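 Read-out is luminescence from luciferin produced by CYP1A2 demethylation of Luciferin-ME (100uM, at Km). Detection reagent stopped the 60 min NADPH-dependent reaction; signals were normalized to 57 uM furafylline.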

[2] = NFAT Signaling Pathway (AID 444; active = well fitted curve in either direction with a large enough effect, not every such curve was filed as active;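 also: carbachol stimulus at about its EC50 of 1 µM final; % is scaled to controls: 0 for no effect and ±100 for the full control effect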); conditions: Jurkat NFAT-bla M1, carbachol, beta-lactamase ratio, 5 h; at 38 µM (top of the series)
Outline: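 Jurkat cells carrying an NFAT-driven β-lactamase reporter and co-transfected muscarinic M1 receptor were treated with compound plus carbachol (1 uM final, an EC50 level) for 5 h at 37 °C. CCF4 loading followed for 1 h at RT; 460/530 nm ratio gave %activity.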

[3] = biological target: Glucocorticoid receptor (Homo sapiens) (UniProt P04150); assay: GR-GFP Redistribution (AID 450;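 active = compounds whose dose series gives a full or clear partial fitted curve of increased nuclear translocation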; also: potency is read from the fitted curve at half-maximal effect); conditions: U2OS GR-GFP nuclear translocation, laser cytometry, 2 h
Glucocorticoid receptor (Homo sapiens), sequence (P04150 whole entry, looked up, the tested form may be a part): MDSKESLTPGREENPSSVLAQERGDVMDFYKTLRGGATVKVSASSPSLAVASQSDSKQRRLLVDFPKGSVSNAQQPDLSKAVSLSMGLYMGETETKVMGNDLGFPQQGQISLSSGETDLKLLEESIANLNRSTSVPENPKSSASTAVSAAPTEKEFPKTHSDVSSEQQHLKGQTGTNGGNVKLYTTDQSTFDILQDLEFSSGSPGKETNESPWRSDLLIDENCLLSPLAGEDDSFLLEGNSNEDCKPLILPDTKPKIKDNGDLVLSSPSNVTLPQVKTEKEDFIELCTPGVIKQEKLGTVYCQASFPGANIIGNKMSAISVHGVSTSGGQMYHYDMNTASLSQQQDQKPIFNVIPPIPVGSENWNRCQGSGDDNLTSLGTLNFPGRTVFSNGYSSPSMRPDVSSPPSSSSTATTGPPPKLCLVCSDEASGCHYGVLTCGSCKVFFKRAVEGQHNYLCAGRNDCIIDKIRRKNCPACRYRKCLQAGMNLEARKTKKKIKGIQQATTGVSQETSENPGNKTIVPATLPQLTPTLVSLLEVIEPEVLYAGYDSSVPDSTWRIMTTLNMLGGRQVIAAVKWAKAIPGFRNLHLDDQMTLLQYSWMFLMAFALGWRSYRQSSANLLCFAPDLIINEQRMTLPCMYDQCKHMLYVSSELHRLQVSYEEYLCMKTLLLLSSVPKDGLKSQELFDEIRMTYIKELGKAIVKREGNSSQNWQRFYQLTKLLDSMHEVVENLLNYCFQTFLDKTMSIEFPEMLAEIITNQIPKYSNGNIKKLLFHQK

[4] = biological target: Glucocorticoid receptor (Homo sapiens) (UniProt P04150); assay: GR-EFC Redistribution (AID 451; calls by dose curve; also: potency is read from the fitted curve at half-maximal effect); conditions: CHO-K1 GR-EFC translocation, beta-gal luminescence, 2 h
Outline: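 CHO-K1 cells stably expressing nuclear-localized β-gal enzyme acceptor and GR fused C-terminally to the enzyme donor fragment; ligand-driven nuclear translocation restores β-gal by complementation. Compounds titrated up to 46 uM final, 2 h at 37 °C; luminescence read.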

[5] = biological target: Mitogen-activated protein kinase 10 (Mus musculus) (UniProt Q61831); assay: JNK3 AlphaScreen Assay (AID 530; active = well fitted curve in either direction with a large enough effect, not every such curve was filed as active;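 also: kinase came from lysate of stimulated human HepG2 cells; signal reports phosphorylation of biotinylated GST-cJun 1-79 at Ser73 with 10 µM ATP; % is scaled to controls: 0 for no effect and ±100 for the full control effect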)
Outline: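 Biotinylated GST-cJun(1-79) served as substrate for JNK3 in HepG2 lysates stimulated with IL-1beta and TNF-alpha. ATP was 10 uM final, pH 7.6. Ser73 phosphorylation was quantified by AlphaScreen (680 nm excitation).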

[6] = biological target: 3',5'-cyclic-AMP phosphodiesterase 4B (Homo sapiens) (UniProt Q07343); assay: qHTS Assay for Inhibitors of PDE-IV (AID 607; active = well fitted activation curve with a large enough effect in the main read-out, with a control signal flat, not every such curve was filed as active; also: % of control where 0% means no effect)
3',5'-cyclic-AMP phosphodiesterase 4B (Homo sapiens), sequence (Q07343 whole entry, looked up): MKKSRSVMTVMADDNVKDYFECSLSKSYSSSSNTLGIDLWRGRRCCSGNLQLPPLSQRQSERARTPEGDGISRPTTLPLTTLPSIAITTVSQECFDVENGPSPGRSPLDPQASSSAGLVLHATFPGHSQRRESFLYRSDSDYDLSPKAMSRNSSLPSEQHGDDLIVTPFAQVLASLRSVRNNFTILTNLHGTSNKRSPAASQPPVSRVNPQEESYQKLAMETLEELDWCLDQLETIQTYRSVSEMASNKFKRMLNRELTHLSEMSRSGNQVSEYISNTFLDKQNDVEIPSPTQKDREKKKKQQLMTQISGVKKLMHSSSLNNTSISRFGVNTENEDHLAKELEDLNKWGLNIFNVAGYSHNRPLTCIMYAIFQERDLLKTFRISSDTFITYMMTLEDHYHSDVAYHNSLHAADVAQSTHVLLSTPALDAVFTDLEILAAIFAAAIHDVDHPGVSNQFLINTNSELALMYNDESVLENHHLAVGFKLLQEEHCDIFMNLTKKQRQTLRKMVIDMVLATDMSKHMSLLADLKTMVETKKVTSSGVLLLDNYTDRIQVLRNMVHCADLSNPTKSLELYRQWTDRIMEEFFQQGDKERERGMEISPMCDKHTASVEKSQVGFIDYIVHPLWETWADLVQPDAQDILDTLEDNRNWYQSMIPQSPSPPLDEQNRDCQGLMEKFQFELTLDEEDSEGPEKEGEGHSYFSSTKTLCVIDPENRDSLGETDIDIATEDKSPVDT
Outline: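 Cell-based read-out of cAMP via a modified cyclic nucleotide-gated channel and membrane potential dye (535/590 nm) in HEK293 cells expressing PDE4 endogenously. Compounds tested up to 22.9 uM final; 100 uM RO 20-1724 reference.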

[7] = biological target: Guanine nucleotide-binding protein G(i) subunit alpha-1 (Homo sapiens) (UniProt P63096); assay: qHTS Assay for Inhibitors of RGS12 GoLoco Motif Activity (Green Fluorophore) (AID 879);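 also: 0% = labeled peptide with Gαi1 and full inhibition = labeled peptide alone without protein; negative values mean loss of peptide binding seen as reduced polarization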
Guanine nucleotide-binding protein G(i) subunit alpha-1 (Homo sapiens), sequence (P63096 whole entry, looked up): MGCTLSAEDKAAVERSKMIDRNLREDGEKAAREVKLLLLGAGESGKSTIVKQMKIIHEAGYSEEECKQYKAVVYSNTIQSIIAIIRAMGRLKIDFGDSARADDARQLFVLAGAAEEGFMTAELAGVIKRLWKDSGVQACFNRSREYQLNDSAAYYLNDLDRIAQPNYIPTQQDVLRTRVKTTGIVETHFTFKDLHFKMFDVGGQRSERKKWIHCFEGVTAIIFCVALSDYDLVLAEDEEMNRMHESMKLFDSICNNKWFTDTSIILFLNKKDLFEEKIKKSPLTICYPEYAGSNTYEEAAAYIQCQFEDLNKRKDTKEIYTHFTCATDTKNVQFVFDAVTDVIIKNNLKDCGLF
Outline: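 A drop in FITC polarization marked displacement of the FITC-tagged RGS12 GoLoco peptide (10 nM) from Gαi1 (50 nM). Compounds were incubated 10 min at room temperature in Tris pH 7.5 buffer containing 150 mM NaCl, 0.1 mM GDP and 0.05% NP40; unlabeled peptide titration served as control.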

[8] = qHTS Assay for Identification of Small Molecule Agonists for Thrombopoietin (TPO) Signaling Pathway (AID 917); also: % is scaled to controls: 0 for no effect and ±100 for the full control effect
Outline: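 First, Ba/F3 cells with human TPO receptor were held overnight without IL-3. Next, compounds and TPO (26 pM final) were added. After 24 hrs at 37 C, luciferase detection reagent was added and luminescence measured following 10 min at room temperature.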

[9] = biological target: Muscarinic acetylcholine receptor M1 (Rattus norvegicus) (UniProt P08482); assay: qHTS Assay for Antagonists of Acetylcholine Muscarinic M1 Receptor: Measurement of IP-One Response (AID 944); also: nearly all actives have a fitted effect of over 75% in size
Outline: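 Antagonism was measured as loss of carbachol-driven (EC80) IP1 accumulation in CHO cells carrying rat M1, using a homogeneous IP-One TR-FRET kit read at 620 and 665 nm.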

[10] = biological target: Pyruvate kinase (Leishmania mexicana) (UniProt Q27686); assay: qHTS Validation Assay for Inhibitors of Leishmania Mexicana Pyruvate Kinase (AID 945);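 also: 0% = DMSO only neutral control wells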
Outline: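 Eight-point qHTS titrations in triplicate, data normalized to DMSO neutral control. Reaction: 0.2 nM LmPYK E451W mutant, 0.5 mM PEP, 0.1 mM ADP, 7 mM MgCl2, pH 7.2, one hour at room temperature; luminescent ATP detection.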

[11] = biological target: Pyruvate kinase PKM (Homo sapiens) (UniProt P14618); assay: qHTS Assay for Activators of Human Muscle Pyruvate Kinase (AID 954; active = well fitted curve in the direction sought with a large enough effect, not every such curve was filed as active;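 also: 0% = uninhibited enzyme and -100% = no enzyme or full thiadiazolimine inhibition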)
Outline: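 ATP production by PKM2 detected via luciferase luminescence after 1 h room-temperature reaction (0.1 nM enzyme, PEP at Km 0.5 mM, ADP 0.1 mM, pH 7.2 imidazole buffer). Inhibition scaled to no-enzyme control; activation referenced to 0.3 nM enzyme wells.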

[12] = biological target: Alpha-galactosidase A (Homo sapiens) (UniProt P06280); assay: Counterscreen for Glucocerebrosidase Inhibitors: qHTS Assay for Human alpha-Galactosidase at pH 4.5 (AID 992); also: 0% is about no effect
Alpha-galactosidase A (Homo sapiens), sequence (P06280 whole entry, looked up): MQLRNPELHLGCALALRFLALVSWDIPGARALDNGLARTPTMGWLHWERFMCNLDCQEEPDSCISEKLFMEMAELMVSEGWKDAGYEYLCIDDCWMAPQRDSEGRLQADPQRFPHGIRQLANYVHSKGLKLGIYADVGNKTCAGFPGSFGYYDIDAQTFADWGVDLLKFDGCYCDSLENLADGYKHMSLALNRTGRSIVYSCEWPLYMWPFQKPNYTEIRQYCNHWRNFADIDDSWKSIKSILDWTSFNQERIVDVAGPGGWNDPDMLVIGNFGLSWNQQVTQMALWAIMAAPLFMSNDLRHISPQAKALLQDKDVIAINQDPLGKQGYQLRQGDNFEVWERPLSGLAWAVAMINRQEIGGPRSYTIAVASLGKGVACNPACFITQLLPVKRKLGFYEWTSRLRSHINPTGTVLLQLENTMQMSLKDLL
Outline: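 Fluorogenic 1536-well qHTS at pH 4.5 (citrate, Tween-20): 2 nM enzyme, 80 uM 4-MU-alpha-galactoside, 20 min room temperature, NaOH/glycine stop. Titration 0.7 nM to 77 uM, data normalized to no-enzyme and full-activity controls, Hill-fitted AC50.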

[13] = biological target: alpha-glucosidase (Oryza sativa, rice) (UniProt Q653V4); assay: Counterscreen for Glucocerebrosidase Inhibitors: qHTS Assay for Rice alpha-Glucosidase at pH 5.0 (AID 997);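 also: 0% = full activity with enzyme and -100% = basal without enzyme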
Outline: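 Endpoint fluorogenic assay at pH 5.0: compounds (0.7 nM to 77 uM) titrated against 4 nM rice enzyme and 400 uM 4-MU-alpha-glucoside for 20 min at room temperature; NaOH/glycine stop, read ex 365/em 440 nm, Hill-fitted AC50.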

[14] = Cytometric Cell-Based qHTS for Inhibitors of the mTORC1 Signaling Pathway in MEF (Tsc2-/-, p53-/-) Cells (AID 2660);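 also: Tsc2 and p53 null MEFs carrying empty vector with compound for 24 h; percent of cells above a phospho-rpS6 to PI ratio cutoff in each well; plate controls were DMSO for no effect and rapamycin for full effect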
Outline: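 Immunofluorescence qHTS of rpS6 Ser235/236 phosphorylation: MEFs (Tsc2-/-, p53-/-) treated 24 h, 37 C, in DMEM + 10% FBS. Alexa-488 signal normalized to PI count, referenced to rapamycin (7.5 nM) and DMSO; PI cell number recorded for viability.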

[15] = High Content Imaging Cell-Based qHTS for Inhibitors of the mTORC1 Signaling Pathway in MEF (Tsc2-/-, p53-/-) Cells (AID 2666); conditions: at 38.3 µM (top of the series);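 also: percent of cells scored positive for phospho-rpS6 Ser235/236 immunostaining by imaging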
Outline: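 Inhibition of rpS6 phosphorylation is measured by immunofluorescence imaging in empty-vector Tsc2-/-, p53-/- mouse embryonic fibroblasts after 24 hrs compound exposure at 37 degree Celsius. Results are reported as % positive cells per well.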

[16] = High Content Imaging Cell-Based qHTS for Inhibitors of the mTORC1 Signaling Pathway in MEF Cells (AID 2667);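 also: Tsc2-/- p53-/- MEFs stably re-expressing wild-type Tsc2 exposed 24 h; plate controls were DMSO wells for no effect and rapamycin control wells for full effect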
Outline: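 Fixed-cell imaging of phospho-S6 (Ser235/236, Alexa-488) after 24 hrs of compound treatment at 37 degree Celsius. Signal was normalized to Hoechst, and thresholds from the highest and lowest wells split cells into % active versus % non-active.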

[17] = Cytometry Cell-Based qHTS for Inhibitors of the mTORC1 Signaling Pathway in MEF cells (AID 2668);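 also: Tsc2-/- p53-/- mouse embryonic fibroblasts stably re-expressing wild-type Tsc2; percent cells positive for phospho-rpS6 Ser235/236 relative to propidium iodide stain; plate controls were DMSO wells for no effect and 7.5 nM rapamycin control wells for full effect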
Outline: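 WT MEFs (Tsc2-/-, p53-/- stably re-expressing WT Tsc2) in DMEM + 10% FBS received compounds 24 hrs after plating, for 24 hrs at 37 degree Celsius. Fixed cells stained with Alexa-488 anti-phospho-rpS6 Ser235/236 and propidium iodide; laser-scanning cytometry read-out.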

[18] = biological target: DNA polymerase III PolC-type (Bacillus subtilis (strain 168)) (UniProt P13267); assay: qHTS Validation Assay for the Inhibitors of DNA Replication in Gram-Positive Bacteria (AID 485295);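 also: PicoGreen fluorescence of double-stranded DNA made on primed circular M13 template; 0% = DMSO wells and -100% = EDTA-quenched background wells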
DNA polymerase III PolC-type (Bacillus subtilis (strain 168)), sequence (P13267 whole entry, looked up): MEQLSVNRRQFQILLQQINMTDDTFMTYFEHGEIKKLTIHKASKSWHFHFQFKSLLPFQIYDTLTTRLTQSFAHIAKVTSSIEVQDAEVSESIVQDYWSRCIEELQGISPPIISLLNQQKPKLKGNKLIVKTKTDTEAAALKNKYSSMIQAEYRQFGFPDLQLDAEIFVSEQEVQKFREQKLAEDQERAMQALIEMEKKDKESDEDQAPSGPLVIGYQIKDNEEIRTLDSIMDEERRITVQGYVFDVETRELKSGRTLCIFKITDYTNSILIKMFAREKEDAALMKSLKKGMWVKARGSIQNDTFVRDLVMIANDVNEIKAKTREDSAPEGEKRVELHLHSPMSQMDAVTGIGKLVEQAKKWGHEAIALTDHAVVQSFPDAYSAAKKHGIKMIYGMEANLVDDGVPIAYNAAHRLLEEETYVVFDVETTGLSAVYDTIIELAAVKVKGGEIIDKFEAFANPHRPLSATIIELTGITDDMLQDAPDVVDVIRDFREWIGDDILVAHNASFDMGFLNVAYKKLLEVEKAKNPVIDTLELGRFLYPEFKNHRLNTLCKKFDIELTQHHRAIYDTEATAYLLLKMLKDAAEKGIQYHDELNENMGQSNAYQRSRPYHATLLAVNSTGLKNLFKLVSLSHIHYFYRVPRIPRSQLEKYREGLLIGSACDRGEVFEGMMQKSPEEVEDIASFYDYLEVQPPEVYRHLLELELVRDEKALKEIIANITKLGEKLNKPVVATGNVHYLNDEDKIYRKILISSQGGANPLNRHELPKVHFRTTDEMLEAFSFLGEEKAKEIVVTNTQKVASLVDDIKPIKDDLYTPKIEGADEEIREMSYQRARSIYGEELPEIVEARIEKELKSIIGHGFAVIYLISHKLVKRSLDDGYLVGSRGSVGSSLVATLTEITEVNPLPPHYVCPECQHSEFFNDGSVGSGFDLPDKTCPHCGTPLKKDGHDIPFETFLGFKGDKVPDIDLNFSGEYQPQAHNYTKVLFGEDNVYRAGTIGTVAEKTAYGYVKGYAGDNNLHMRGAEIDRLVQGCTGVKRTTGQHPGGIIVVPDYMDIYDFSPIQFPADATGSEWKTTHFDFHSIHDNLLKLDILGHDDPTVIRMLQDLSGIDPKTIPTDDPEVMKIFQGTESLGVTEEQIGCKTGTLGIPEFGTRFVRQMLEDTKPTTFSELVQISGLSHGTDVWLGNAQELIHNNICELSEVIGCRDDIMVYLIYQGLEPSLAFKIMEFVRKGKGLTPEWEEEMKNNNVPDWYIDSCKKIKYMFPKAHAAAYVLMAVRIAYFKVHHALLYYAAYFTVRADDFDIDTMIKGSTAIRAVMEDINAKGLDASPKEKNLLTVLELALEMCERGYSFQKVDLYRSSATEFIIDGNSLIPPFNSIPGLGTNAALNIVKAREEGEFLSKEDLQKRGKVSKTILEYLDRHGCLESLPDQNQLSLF
Outline: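 Reconstituted B. subtilis holoenzyme (Pol III, beta clamp, SSB, primase) was preincubated with compound at room temperature, then given single-stranded circular M13Gori plus dNTPs and NTPs. EDTA-containing PicoGreen stopped the reaction, and dsDNA product was read by fluorescence.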

[19] = biological target: Tumor susceptibility gene 101 protein (Homo sapiens) (UniProt Q99816); assay: qHTS Validation Assay for Iinhibitors of HIV-1 Budding by Blocking the Interaction of PTAP/TSG101 (AID 485342; calls by dose curve; also: 0% is about no effect)
Outline: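 Tsg101 binding domain (10 uM final) in pH 7.5 HEPES/NaCl/Tween 20/EDTA/TCEP buffer was mixed with pin-transferred compounds, then FITC-labeled PTAP peptide (50 nM final) was added; after 20 min at r.t., fluorescence polarization was read.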

[20] = qHTS Validation Assay to Find Inhibitors of Chronic Active B-Cell Receptor Signaling (AID 485345; active = well fitted curve in the direction sought with a large enough effect in the main read-out, with a control signal flat, not every such curve was filed as active;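 also: 0% = untreated basal cells and 100% = 10 µM MG-132 proteasome inhibitor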)
Outline: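 TMD8 ABC-DLBCL cells with dox-inducible green luciferase–IκBα fusion and red native luciferase; compounds 46 uM–3 nM, 4 h at 37C with doxycycline in 0.5% FBS IMDM. Green/red ratio normalized to basal and 10 uM MG-132.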

[21] = biological target: Thioredoxin reductase 1, cytoplasmic (Rattus norvegicus) (UniProt O89049); assay: qHTS Assay for Substrates of Mammalian Selenoprotein Thioredoxin Reductase 1 (TrxR1) (AID 488772);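 also: 0% is about no effect; a drop in NADPH fluorescence below the no-compound background marks a TrxR1 substrate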
Outline: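 In this dual-purpose format, potential substrates are identified from the first fluorescence read after selenite addition, not from the 8-minute delta. Rat enzyme is preincubated with NADPH and then with compound at ~22 deg C.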

[22] = biological target: Chromobox protein homolog 1 (Homo sapiens) (UniProt P83916); assay: qHTS Validation Assay for Inhibitors of HP1-beta Chromodomain Interactions with Methylated Histone Tails (AID 488953);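 also: loss of AlphaScreen luminescence from HP1-beta binding biotinylated H3K9me3 peptide; % is scaled to controls: 0 for no effect and ±100 for the full control effect; nearly all actives have a fitted effect of over 50% in size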
Outline: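 Compounds pinned into a preassembled complex of HP1-beta and trimethyl-K9 histone H3(1-18) biotin peptide (50 nM each; PBS pH 7.4, 0.01% Tween-20). After 30 min, bead-based AlphaScreen detection followed.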

[23] = biological target: Methanococcus maripaludis chaperonin (MmCpn) (UniProt Q6LX38); assay: High-Throughput Screening for Modulators of Cytosolic Chaperonin Activity: MmCpn Primary Screen (AID 488978);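 also: 50 nM MmCpn enzyme hydrolysing 30 µM ATP at 37 °C; 0% is about no effect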
Methanococcus maripaludis chaperonin (MmCpn), sequence (Q6LX38 1-543): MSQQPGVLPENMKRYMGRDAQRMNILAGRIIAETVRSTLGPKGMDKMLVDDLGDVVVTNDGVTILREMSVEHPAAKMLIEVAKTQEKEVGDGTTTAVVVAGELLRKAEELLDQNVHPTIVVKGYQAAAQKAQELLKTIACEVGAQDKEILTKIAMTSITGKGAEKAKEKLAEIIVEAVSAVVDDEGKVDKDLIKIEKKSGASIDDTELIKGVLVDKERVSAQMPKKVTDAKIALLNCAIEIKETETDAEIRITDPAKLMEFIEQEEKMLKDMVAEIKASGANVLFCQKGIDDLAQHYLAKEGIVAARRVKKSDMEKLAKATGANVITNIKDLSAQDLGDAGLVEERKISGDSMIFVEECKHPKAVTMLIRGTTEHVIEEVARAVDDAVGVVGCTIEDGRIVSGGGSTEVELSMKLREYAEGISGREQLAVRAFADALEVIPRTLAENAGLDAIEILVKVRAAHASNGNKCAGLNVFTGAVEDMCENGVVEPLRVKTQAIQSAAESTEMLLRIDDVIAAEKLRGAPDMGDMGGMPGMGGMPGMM
Outline: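 MmCpn (50 nM final) was preincubated with compound 5 min at RT, then 30 uM ATP (final) was added and the reaction ran 10 min at 37C. ADP produced was detected by Transcreener HTRF (ex 320 nm; em 590/665 nm).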

[24] = biological target: D(1A) dopamine receptor (Homo sapiens) (UniProt P21728); assay: HTS Assay for Allosteric Agonists of the Human D1 Dopamine Receptor: Primary Screen for Agonists (AID 488981); also: 0% is about no effect
D(1A) dopamine receptor (Homo sapiens), sequence (P21728 whole entry, looked up): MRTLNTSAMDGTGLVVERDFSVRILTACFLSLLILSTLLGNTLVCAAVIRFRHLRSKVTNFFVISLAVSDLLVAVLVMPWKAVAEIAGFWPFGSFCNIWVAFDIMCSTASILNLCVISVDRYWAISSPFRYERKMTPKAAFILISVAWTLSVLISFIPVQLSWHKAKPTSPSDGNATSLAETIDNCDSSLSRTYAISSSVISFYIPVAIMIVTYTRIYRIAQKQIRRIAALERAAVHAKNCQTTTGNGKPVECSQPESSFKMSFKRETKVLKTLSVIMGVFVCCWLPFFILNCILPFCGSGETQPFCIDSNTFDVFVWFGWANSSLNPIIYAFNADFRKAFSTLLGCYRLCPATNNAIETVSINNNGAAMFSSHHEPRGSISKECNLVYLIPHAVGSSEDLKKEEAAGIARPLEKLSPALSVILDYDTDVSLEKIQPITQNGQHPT
Outline: (§1)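 Tetracycline-induced HEK293 T-REx cells force-coupled to calcium signalling were incubated overnight at 30 C and dye-loaded at room temperature. Calcium flux over 180 s after compound addition flagged agonists; a further 180 s read after EC20 dopamine flagged potentiators.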

[25] = biological target: D(1A) dopamine receptor (Homo sapiens) (UniProt P21728); assay: HTS Assay for Allosteric Agonists of the Human D1 Dopamine Receptor: Primary Screen for Potentiators (AID 488982); also: 0% is about no effect
Outline: as §1

[26] = biological target: D(1A) dopamine receptor (Homo sapiens) (UniProt P21728); assay: HTS Assay for Allosteric Agonists of the Human D1 Dopamine Receptor: Primary Screen for Antagonists (AID 488983);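 also: calcium flux response to an EC80 dopamine challenge measured with no-wash dye; % is scaled to controls: 0 for no effect and ±100 for the full control effect; nearly all actives have a fitted effect of over 65% in size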
Outline: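 In this primary screen, compounds are applied to calcium-dye-loaded HEK293 T-REx cells with force-coupled D1 expression induced overnight at 30 C. An EC80 of dopamine follows the 180 s compound phase, and calcium is monitored for a further 180 s.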

[27] = Validation screen for small molecules that induce genotoxicity in human embryonic kidney (HEK293T) cells expressing luciferase-tagged ELG1 (AID 493106); also: 0% is about no effect
Outline: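 In this validation screen, increased ELG1-luciferase signal flags compounds causing genetic stress. HEK293T reporter cells are treated 16 hr (37 °C, 5% CO2), developed with ONE-Glo for 30 min at room temperature, and imaged on a CCD-based reader.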

[28] = biological target: ATPase family AAA domain-containing protein 5 (Homo sapiens) (UniProt Q96QE3); assay: Validation screen for small molecules that inhibit ELG1-dependent DNA repair in human embryonic kidney (HEK293T) cells expressing luciferase-tagged ELG1 (AID 493107);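 also: cells co-treated with the DNA-damaging agent 5-fluorouridine alongside compound; % is scaled to controls: 0 for no effect and ±100 for the full control effect; inhibitors lower the ELG1-luciferase luminescence signal; nearly all actives have a fitted effect of over 70% in size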
Outline: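 Compounds reducing 5-fluorouridine-driven ELG1-luciferase signal in HEK293T cells were scored; exposure lasted 16 hr at 37 °C with luminescence detected via ONE-Glo.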

[29] = Nrf2 qHTS screen for inhibitors: Validation (AID 493153; active = well fitted inhibition curve with a large enough effect in the main read-out, with a control signal flat, not every such curve was filed as active;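 as to activity change, negative = inhibition: A549 cells with ARE-driven firefly luciferase reporter reporting Nrf2 activity; % of control where 0% means no effect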); conditions: viability change: measured here: cytotoxicity max response
Outline: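 In this counterscreened reporter format, each well gives two signals: CellTiter-Fluor fluorescence for cytotoxicity and ARE-luciferase luminescence for Nrf2 function. A549 ARE_Fluc cells in 5% FBS OPTI-MEM were exposed to compound titrations for 18-24 h.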

[30] = biological target: Peptidyl-prolyl cis-trans isomerase NIMA-interacting 1 (Homo sapiens) (UniProt Q13526); assay: qHTS Validation Assay to Find Inhibitors of Pin1 (AID 504536; active = well fitted inhibition curve with a large enough effect in the polarisation, with a control signal flat, not every such curve was filed as active; the % refers to the polarisation;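 also: 0% = full Pin1 enzyme wells and -100% = no-enzyme wells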)
Peptidyl-prolyl cis-trans isomerase NIMA-interacting 1 (Homo sapiens), sequence (Q13526 whole entry, looked up): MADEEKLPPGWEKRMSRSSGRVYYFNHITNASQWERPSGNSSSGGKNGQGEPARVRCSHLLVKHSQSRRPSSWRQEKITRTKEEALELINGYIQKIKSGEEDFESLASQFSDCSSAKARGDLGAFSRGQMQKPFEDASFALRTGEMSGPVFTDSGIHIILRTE
Outline: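 Fluorescence polarization competition: compounds (titration) displace HiFluor-488-labeled Pin1-1b peptide from Pin1 (0.3 uM final) in pH 7.5 HEPES buffer with DTT, 10 min at room temperature; %Activity normalized to no-enzyme wells, curves fitted.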

[31] = biological target: Phosphoglycerate kinase, glycosomal (Trypanosoma brucei brucei) (UniProt P07378); assay: qHTS Validation Assay to Find Inhibitors of Phosphoglycerate Kinase (AID 504547);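 also: control wells lack PGK and mark full inhibition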
Outline: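 In TEA buffer (100mM, pH 7.6) containing 5mM MgCl2 and 0.01% Tween-20, the GAPDH-coupled PGK reaction proceeded for 60 minutes at room temperature before a single luminescence reading using Kinase-Glo Plus.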

CC[N+](CC)(CC)CC
-5.41%: viability change [29]
inactive: Potency [1] | activity change, negative = inhibition [2] -10.5% | Potency [3] > 46 µM | Potency [4] > 46 µM | Potency [5] | Potency [6] | outcome [7] | Potency [8] | Potency [9] | Potency [10] | outcome [11] | outcome [12] | outcome [13] | outcome [14] | outcome [15] | Potency [16] | Potency [17] | Potency [18] | outcome [19] | outcome [20] | outcome [21] | Potency [22] | outcome [23] | outcome [24] | outcome [25] | outcome [26] | Potency [27] | Potency [28] | outcome [29] | Potency [30] | Potency [31]
